# Bioassay records deposited in PubChem BioAssay by several laboratories.
# Neddylation inh = inhibitors of cullin neddylation, primary screen, biochemical, TR-FRET, uHTS, NAE and Ubc12. calls only at 25 µM. AID 651699, 2012. NEDD8-conjugating enzyme Ubc12 (Homo sapiens) + NEDD8-activating enzyme E1 regulatory …. 0.58% of 360,000 active; in the data active = inhibition above about 36%
# FAS-TE inh = FAS thioesterase domain inhibitors, primary screen, biochemical, fluorescence intensity, uHTS | Fatty acid synthase (Homo sapiens), P49327 | recombinant FAS-TE, OMFH fluorogenic substrate, fluorescence endpoint | inhibition, % at 15 µM | 0.67% of 360,000 active | AID 602261, 2012;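 active = compounds whose normalised, plate-corrected inhibition of enzyme fluorescence in the single-dose primary screen is 50% or more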;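 note: 0% = DMSO with enzyme and 100% = substrate without enzyme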
# PfG6PD inh = PfG6PD enzyme inhibitors, primary screen, biochemical, fluorescence intensity, uHTS | AID 504690, 2011 | PfGluPho enzyme, NADPH resazurin-diaphorase fluorescence | glucose-6-phosphate dehydrogenase-6-phosphogluconolactonase (Plasmodium falciparum 3D7) | 0.78% of 350,000 active | inhibition, % at 20 µM;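 active = inhibition reaching at least a set limit at 20 µM in the primary screen, cut at about 59% in these data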;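 note: 0% = DMSO wells with substrate and 100% = DMSO wells lacking glucose-6-phosphate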
# proKLK7 act = proKLK7 zymogen activators, primary screen, biochemical, fluorescence intensity. activation, % at 7 µM. 0.9% of 370,000 active. AID 652039, 2013. Kallikrein-7 (Homo sapiens), P49862. purified proKLK7, EDANS-DABCYL substrate fluorescence; 100% is mature enzyme control, 0% vehicle;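 active = activation above the mean of all tested compounds plus 3 SD, computed per campaign excluding outliers beyond control limits, cut at about 13% in these data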
# Target sequence (P49862 whole entry, looked up): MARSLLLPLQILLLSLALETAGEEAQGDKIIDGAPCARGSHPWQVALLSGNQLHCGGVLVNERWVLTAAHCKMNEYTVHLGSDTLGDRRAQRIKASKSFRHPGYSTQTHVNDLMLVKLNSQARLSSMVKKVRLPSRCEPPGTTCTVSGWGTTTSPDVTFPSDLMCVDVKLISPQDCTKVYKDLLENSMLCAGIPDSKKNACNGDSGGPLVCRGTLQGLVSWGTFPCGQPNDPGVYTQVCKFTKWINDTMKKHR
# PfG6PD confirm = PfG6PD inhibitors, hit retest, confirmation, biochemical, fluorescence intensity, single concentration; shares compounds with PfG6PD inh; recombinant PfGluPho, NADPH-diaphorase-resazurin fluorescence; inhibition, % at 20 µM; 34% of 2,400 active; AID 504753, 2011;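 active = inhibition of at least 50% at 20 µM in any single replicate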;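 note: 0% = DMSO with substrate and 100% = DMSO lacking glucose-6-phosphate substrate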
# Diaphorase 10uM = diaphorase inhibitors and chemical oxidizers, confirmation, counter-screen for P. falciparum G6PD inhibitor project, biochemical, fluorescence intensity, 10 µM NADPH | shares compounds with PfG6PD inh | diaphorase-coupled resazurin reduction, NADPH 10 uM | inhibition, % at 20 µM | 39% of 820 active | AID 504862, 2011;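 active = average inhibition reaching 50% or more with the compound at 20 µM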;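 note: resorufin red fluorescence formed as diaphorase reduces resazurin using NADPH; 0% = DMSO with enzyme and 100% = DMSO without enzyme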
# Diaph ctr 30uM = diaphorase inhibitors and chemical oxidizers, confirmation, counter-screen for P. falciparum G6PD inhibitor project, biochemical, fluorescence intensity, 30 µM NADPH. shares compounds with PfG6PD inh. Diaphorase/resazurin coupled assay, resorufin fluorescence. inhibition, % at 20 µM. 29% of 820 active. AID 504863, 2011;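 active = inhibition averaging 50% or more, tested at 20 µM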;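 note: 0% = DMSO with enzyme and 100% = DMSO wells lacking diaphorase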
# An asterisk follows results filed as active; i = inactive; . = not tested or not shown; + = active, no number. Compounds with a hit are over-represented: about 2.7% of the library has one in this group of screens.
SMILES,Neddylation inh,FAS-TE inh,PfG6PD inh,proKLK7 act,others
O=C(CSc1nnc(-c2ccco2)n1-c1ccc(Cl)cc1)Nc1ccc(S(=O)(=O)Nc2nccs2)cc1,.,.,.,0,
CCC(C)N(CCNC(=O)c1ccc2c(c1)NC(=O)c1ccccc1S2)C1CCCCC1 (stereo not given),i,4,76*,0,PfG6PD confirm=93*;Diaphorase 10uM=-8;Diaph ctr 30uM=-13
CCCN(Cc1cc2ccc(C)cc2[nH]c1=O)C(=O)c1ccccn1,i,-2,96*,1,PfG6PD confirm=69*;Diaphorase 10uM=50*;Diaph ctr 30uM=50*
COc1ccc(OC)c(C2=Nn3c(nnc3-c3cc(OC)c(OC)c(OC)c3)SC2)c1,i,20,98*,0,PfG6PD confirm=89*;Diaphorase 10uM=81*;Diaph ctr 30uM=70*
Cn1c(NN)nc2sc3c(c2c1=O)CC(C)(C)OC3,i,-10,65*,0,PfG6PD confirm=34
COc1ccc([N+](=O)[O-])c(OC)c1C(=O)NC(=O)Nc1nc(C)cc(C)n1,i,3,30,0,
CCCCNC1=CC(=O)C(NCCCC)=CC1=O,i,-3,62*,1,PfG6PD confirm=-3
CCN1C(=O)[C@@H]2[C@@H](c3ccc(-c4ccc(OC)cc4)cc3)N3CCCC[C@@]3(C(=O)OC)[C@@H]2C1=O,i,18,11,0,
N#CCCCCN1c2cccc3cccc(c23)S1(=O)=O,.,7,16,11,
CCCCNC(=O)C[C@H]1C[C@@]2(C(=O)OC)C(=C[C@H](C3CCCC3)O[C@@H]2C)N(Cc2ccco2)C1=O,.,.,.,1,
CCc1ccc(N2CC(C(=O)N3CCN(c4ccc([N+](=O)[O-])cc4)CC3)CC2=O)cc1 (stereo not given),i,-9,-6,0,
C#CCNC(=O)C[C@H]1C[C@@]2(C(=O)OC)C(=C[C@H](COCc3ccccc3)O[C@@H]2C)N(CCCCCCCC)C1=O,.,.,.,1,
Cc1ccc2nc(SCc3nnc(-c4cccs4)o3)[nH]c2c1,i,-3,84*,0,PfG6PD confirm=41
CN(C(=O)c1cnc(N2CCN(c3ncccn3)CC2)c2ccccc12)c1ccc(Cl)cc1,i,25,98*,1,PfG6PD confirm=35
CCOc1cc(C(=O)Nc2ccc(C)cc2C)ccc1OCC(=O)N1CCCCC1,i,-6,5,0,
CCCCCn1nnnc1C1(C)CN(S(C)(=O)=O)CC(=O)N1Cc1ccco1 (stereo not given),.,.,.,-1,
COc1cc(NCCCn2ccc(NC(=O)OCc3ccccc3)nc2=O)cc(OC)c1OC,i,-6,80*,0,PfG6PD confirm=74*;Diaphorase 10uM=-4;Diaph ctr 30uM=5
CC(C)N1CCCCC(NC(=O)c2ccc(-c3ccccc3)cc2)C1=O (stereo not given),.,.,.,0,
CCN(CC)c1ccc(C=Nn2c(-c3ccc(F)cc3)n[nH]c2=S)c(O)c1,.,.,.,7,
O=C1C=C(N2CCOCC2)c2ccccc2C1=O,i,1,71*,1,PfG6PD confirm=54*;Diaphorase 10uM=73*;Diaph ctr 30uM=83*
COc1cc(C(=O)Nc2nc(C)c(Cc3ccc4c(c3)OCO4)s2)cc(OC)c1OC,i,39,62*,-14,PfG6PD confirm=34
CCN(CC)C(=O)Cn1cc(S(=O)(=O)CC(=O)Nc2ccc3c(c2)OCCO3)c2ccccc21,i,-4,22,0,
Nc1[nH]c(=O)[nH]c(=O)c1N=Cc1ccccc1,i,-5,131*,.,PfG6PD confirm=98*;Diaphorase 10uM=16;Diaph ctr 30uM=3
CC1(C(=O)O)COC(c2ccc([N+](=O)[O-])cc2)OC1 (stereo not given),i,-10,-11,0,
c1ccc(OCc2nnc3sc(-c4cccs4)nn23)cc1,i,4,86*,0,PfG6PD confirm=34
Cc1nc2ccc(S(=O)(=O)NCC(=O)NCc3ccc(F)cc3)cc2s1,.,.,.,0,
Cc1[nH]c2ccccc2c1CCO,i,-4,-10,0,
